Shown are actives, neighbours in structure and some others; about 19% of the full set was active somewhere.
DT40 TDP1 CPT: DT40-hTDP1 cell growth loss with CPT. 420,000 tested, 12% active. chicken DT40 Tdp1-/-;hTDP1 cells + 20 nM CPT, ATP luminescence, 48 h. Potency, µM (titrated, usually from 46.2 µM), usual class: inhibitors; also: nearly all actives have a fitted effect of over 55% in size
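Cell growth measured by CellTiter-Glo luminescence after a minimum 48 h, 37 C compound exposure with 20 nM CPT in Tdp1-knockout DT40 cells stably expressing hTDP1, seeded 400/well; qHTS titration format.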
HT1080 IDH1KD tx: kills HT-1080 cells with IDH1 knockdown; HT-1080 IDH1 knockdown viability, ATP luminescence, 48 h; Potency, µM (highest dose often 46.1 µM), actives largely listed as cytotoxic; 360,000 tested, 2% active
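% activity derives from luminescence (CellTiter-Glo), normalised to DMSO and no-cell wells. HT-1080-IDH1KD cells, 750/well, had 48 h compound exposure at 37 °C.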
DT40 TDP1 no CPT: qHTS for Inhibitors of human tyrosyl-DNA phosphodiesterase 1 (TDP1): qHTS in cells in absence of CPT | 420,000 tested, 15% active | DT40 Tdp1-/- hTDP1 cells, no CPT, ATP luminescence, 48 h | Potency, µM (highest dose often 46.2 µM), usual class: inhibitors | AID 686978, 2013; also: nearly all actives have a fitted effect of over 55% in size
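Cells were dispensed at 400 per well, compounds added by pin tool, plates incubated ≥48 hr at 37 °C, then CellTiter-Glo added for 30 min at room temperature before luminescence reading. Line: DT40 Tdp1-/- complemented with hTDP1; camptothecin omitted.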
IL-1B inflam inh: blocks inflammasome-driven IL-1 beta release; 360,000 tested, 4.7% active; THP-1 LPS/ATP IL-1B secretion, AlphaLISA, 16 h; hits give low values; activity change, % at 57.5 µM; in the data active = activity change below about -50%; inconclusive = mostly about -30% to -49%
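Secreted IL-1B measured by AlphaLISA bead assay after 16 h compound exposure of THP-1 cells; compounds (final up to 57.5 uM) added 1 h before LPS (250 ng/mL) and ATP (1.25 mM) stimulation; lower signal means less secretion.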
HT1080-NT tox: kills 2HG-producing HT-1080-NT fibrosarcoma cells; HT-1080-NT fibrosarcoma viability, CellTiter-Glo ATP luminescence, 48 h; Potency, µM (series often up to 46.1 µM), usual class: cytotoxic; 360,000 tested, 1.6% active;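 also: NT is the 2HG producing partner of a matched IDH1 knockdown line; nearly all actives have a fitted effect of over 55% in size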
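Viability by CellTiter-Glo luminescence after 48 h compound exposure at 37C of HT-1080-NT cells (750/well, RPMI, 5% FBS). % activity scaled between DMSO wells and medium-only wells, then curve-fitted and categorized by curve class.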
Numbers stand for hits; [ ] = remark or other dose. Unless noted, calls follow the shape of the dose curve; as a rule, active = well fitted curve in the direction sought with a large enough effect; inconclusive = small, poorly fitted or top-dose-only effect, or another doubt; inactive = no such curve, though single readings can be large; an effect the other way counts as inactive or inconclusive.

For CCOc1ccc(CNC(=O)c2cc3c(=O)n(C)c4ccccc4c3s2)cc1 the results were DT40 TDP1 CPT 9.2µM and DT40 TDP1 no CPT 2.59µM.
`O=C(NCCO)C1CCN(S(=O)(=O)c2ccc(F)cc2)CC1` gave DT40 TDP1 CPT inactive, HT1080 IDH1KD tx inactive, DT40 TDP1 no CPT inactive, IL-1B inflam inh inactive and HT1080-NT tox inactive.
Cc1ccccc1S(=O)(=O)NC(=O)C1(C)CCN1C(=O)CC(c1ccccc1)c1ccccc1 (stereo not drawn) was read as DT40 TDP1 CPT 5.8µM, HT1080 IDH1KD tx inactive, DT40 TDP1 no CPT 5.8µM, IL-1B inflam inh inactive and HT1080-NT tox inactive.
COc1ccc(OC)c(C2=NS(=O)(=O)N(C)C(C(=O)Nc3ccc(C(C)=O)cc3)=C2)c1 was read as DT40 TDP1 CPT 18µM, HT1080 IDH1KD tx inactive, DT40 TDP1 no CPT 15µM, IL-1B inflam inh inconclusive and HT1080-NT tox inactive.
For O=[N+]([O-])c1cc([N+](=O)[O-])c(Oc2cccnc2Br)cc1NN1CCCCC1 the results were DT40 TDP1 CPT inconclusive, HT1080 IDH1KD tx inactive, DT40 TDP1 no CPT inconclusive, IL-1B inflam inh inactive and HT1080-NT tox inactive.
Screening CC(Cc1ccccc1)NC(=O)/C=C/c1ccc([N+](=O)[O-])cc1 (stereo not drawn) returned DT40 TDP1 CPT 25.9µM, HT1080 IDH1KD tx inactive, DT40 TDP1 no CPT 18.4µM, IL-1B inflam inh inactive and HT1080-NT tox inactive.
Screening COc1ccc(CN2CCN(C(=O)C3CCC(CNS(=O)(=O)c4ccccc4)CC3)CC2)c(OC)c1OC (stereo not drawn) returned DT40 TDP1 CPT inconclusive, HT1080 IDH1KD tx inactive, DT40 TDP1 no CPT inconclusive, IL-1B inflam inh inactive and HT1080-NT tox inactive.
Screening Cc1ccn2c(=O)c(NC(=O)c3cccc([N+](=O)[O-])c3C)c(C)nc2c1 returned DT40 TDP1 CPT 15µM and DT40 TDP1 no CPT 18µM.
For CCOc1cccc(C(=O)Nc2ccc3oc(-c4ccc(C(C)(C)C)cc4)nc3c2)c1 the results were DT40 TDP1 CPT inconclusive and DT40 TDP1 no CPT 2.91µM.
`C[C@@H]1CN([C@@H](C)CO)C(=O)c2cc(C#Cc3cccc(F)c3)cnc2O[C@@H]1CN(C)CC1CCOCC1` gave DT40 TDP1 CPT 16.4µM, HT1080 IDH1KD tx inactive, DT40 TDP1 no CPT inconclusive, IL-1B inflam inh inconclusive and HT1080-NT tox inactive.
Cc1nc2ccccc2cc1C(=O)NCc1ccco1 was read as DT40 TDP1 CPT inconclusive, HT1080 IDH1KD tx inactive[9.24 µM], DT40 TDP1 no CPT inconclusive, IL-1B inflam inh inactive and HT1080-NT tox inactive.
Screening CCNc1nc(NC(C)(C)C)nc(N2CCCCC2)n1 returned DT40 TDP1 CPT 21µM, HT1080 IDH1KD tx inactive, DT40 TDP1 no CPT 21µM, IL-1B inflam inh -81 and HT1080-NT tox inactive.
Screening Cc1ccc(C)c(N2CCN(S(=O)(=O)c3cn(C)cn3)CC2)c1 returned DT40 TDP1 CPT inactive, HT1080 IDH1KD tx inactive, DT40 TDP1 no CPT inactive, IL-1B inflam inh inactive and HT1080-NT tox inactive.
For CC(C)N(Cc1nc(-c2ccccc2)no1)C(=O)c1ccc([N+](=O)[O-])cc1 the results were DT40 TDP1 CPT 4.6µM, HT1080 IDH1KD tx inactive, DT40 TDP1 no CPT 5.2µM, IL-1B inflam inh inactive and HT1080-NT tox inactive.
Screening CCOC(=O)C1CCN(Cc2cccc(Oc3ccc(Cl)cc3)c2)CC1 returned DT40 TDP1 CPT inconclusive, HT1080 IDH1KD tx inactive, DT40 TDP1 no CPT inactive, IL-1B inflam inh inactive and HT1080-NT tox inactive.
For O=C(NNC(=O)c1ccccc1Cl)c1ccccc1Cl the results were DT40 TDP1 CPT inactive, HT1080 IDH1KD tx inactive, DT40 TDP1 no CPT inactive, IL-1B inflam inh inactive and HT1080-NT tox inactive.
Screening CC(C)Cn1c(CN2CCN(c3ccccc3F)CC2)nc2c1c(=O)[nH]c(=O)n2C returned DT40 TDP1 CPT inactive, HT1080 IDH1KD tx inactive, DT40 TDP1 no CPT inconclusive, IL-1B inflam inh inactive and HT1080-NT tox inactive.
Screening COc1ccc(-c2cc3nc(CCl)[nH]c(=O)c3s2)cc1 returned DT40 TDP1 CPT 4.61µM, HT1080 IDH1KD tx 16.4µM, DT40 TDP1 no CPT 4.11µM, IL-1B inflam inh inactive and HT1080-NT tox 16.4µM.
For S=C(NCCCn1ccnc1)Nc1cccc(Cl)c1 the results were DT40 TDP1 CPT inactive, HT1080 IDH1KD tx inactive, DT40 TDP1 no CPT inactive, IL-1B inflam inh inactive and HT1080-NT tox inactive.
Screening O=C1N=C(N2CCCC2)S/C1=C\c1ccccc1 returned DT40 TDP1 CPT inactive, HT1080 IDH1KD tx inactive, DT40 TDP1 no CPT inactive, IL-1B inflam inh inactive and HT1080-NT tox inactive.
CC(Sc1nnc(Cc2cccs2)n1C1CCCCC1)C(=O)NCc1ccco1 (stereo not drawn) was read as DT40 TDP1 CPT 15µM, HT1080 IDH1KD tx inactive, DT40 TDP1 no CPT 15µM, IL-1B inflam inh inactive and HT1080-NT tox inactive.
`COc1ccc(NC(=O)CSc2nc3ccc(Nc4nc(N5CCOCC5)nc(N5CCOCC5)n4)cc3s2)cc1` gave DT40 TDP1 CPT 11.6µM, HT1080 IDH1KD tx inactive, DT40 TDP1 no CPT 6.51µM, IL-1B inflam inh inactive and HT1080-NT tox inactive.
COc1cccc(C(=O)NN=C2CCCC2)c1 was read as DT40 TDP1 CPT inactive, HT1080 IDH1KD tx inactive, DT40 TDP1 no CPT inactive, IL-1B inflam inh inactive and HT1080-NT tox inactive.
Screening [2H]c1c([2H])c([2H])c(C(=O)c2sc(N3CCCCCC3)nc2-c2ccccc2)c([2H])c1[2H] returned DT40 TDP1 CPT inconclusive, HT1080 IDH1KD tx inactive, DT40 TDP1 no CPT 16.4µM, IL-1B inflam inh inactive and HT1080-NT tox inactive.
`CCNc1ncc2nc(-c3ccc(Cl)cc3)c(=O)n(-c3ccc(OC)cc3)c2n1` gave DT40 TDP1 CPT inconclusive and DT40 TDP1 no CPT 13µM.
Cc1ccc([C@H]2C[C@@H](O)[C@H](n3cc(C4CC4)nn3)CN2C(=O)C2CCCCC2)cc1 was read as DT40 TDP1 CPT inactive, HT1080 IDH1KD tx inactive, DT40 TDP1 no CPT inconclusive, IL-1B inflam inh inactive and HT1080-NT tox inactive.
O=C(O)C1CCC(=O)N1C(=O)OCc1ccccc1 (stereo not drawn) was read as DT40 TDP1 CPT inactive, HT1080 IDH1KD tx inactive, DT40 TDP1 no CPT inconclusive, IL-1B inflam inh inactive and HT1080-NT tox inactive.
Screening Cc1cccc(NC(=O)c2cccc(S(=O)(=O)NCc3ccccc3)c2)n1 returned DT40 TDP1 CPT inconclusive, HT1080 IDH1KD tx inactive, DT40 TDP1 no CPT inactive, IL-1B inflam inh inactive and HT1080-NT tox inactive.
C=CCNc1nc(N2CCCCC2)c(C#N)c2c1CN(Cc1ccccc1)CC2 was read as DT40 TDP1 CPT 23µM, HT1080 IDH1KD tx inconclusive, DT40 TDP1 no CPT 23µM, IL-1B inflam inh inactive and HT1080-NT tox inconclusive.
`CCN(CC)c1nc(C=Cc2ccc(N(C)C)cc2)c2nccnc2n1` gave DT40 TDP1 CPT 23.1µM, HT1080 IDH1KD tx inactive, DT40 TDP1 no CPT 20.6µM, IL-1B inflam inh inactive and HT1080-NT tox inactive.
Screening CCOC(=O)C1(CCOc2ccccc2)CCN(Cc2cccc(-n3cccn3)c2)CC1 returned DT40 TDP1 CPT 16µM, HT1080 IDH1KD tx inconclusive, DT40 TDP1 no CPT 16µM, IL-1B inflam inh inactive and HT1080-NT tox inactive.
For S=C(Nc1cccc(Cl)c1Cl)N1CCCC1 the results were DT40 TDP1 CPT inactive, HT1080 IDH1KD tx inactive, DT40 TDP1 no CPT inactive, IL-1B inflam inh inactive and HT1080-NT tox inactive.
Cc1ccc(C(=O)Nc2ccc(NC(=O)c3cccs3)cc2)cc1[N+](=O)[O-] was read as DT40 TDP1 CPT inconclusive, HT1080 IDH1KD tx inactive, DT40 TDP1 no CPT inactive, IL-1B inflam inh inactive and HT1080-NT tox inactive.
